# Legend:
# [1] = tested on: BMPR1B; settings: read-out: apparent Kd; compound concentrations:100 nM and 1000 nM (sheet 'Lestaurtinib' of Supplementary Table 1),run:Lestaurtinib_02496_R2,Plate:MR013; n = 1
# [2] = tested on: CSNK2A2; settings: read-out: apparent Kd; compound concentrations:100 nM and 1000 nM (sheet 'Lestaurtinib' of Supplementary Table 1),run:Lestaurtinib_02487_R1,Plate:MR012; n = 1
# [3] = tested on: EPHA1; settings: read-out: apparent Kd; compound concentrations:100 nM and 1000 nM (sheet 'Lestaurtinib' of Supplementary Table 1),run:Lestaurtinib_02487_R1,Plate:MR012; n = 1
# [4] = tested on: EPHA2; settings: read-out: apparent Kd; compound concentrations:100 nM and 1000 nM (sheet 'Lestaurtinib' of Supplementary Table 1),run:Lestaurtinib_02487_R1,Plate:MR012; n = 1
# [5] = tested on: EPHA4; settings: read-out: apparent Kd; compound concentrations:100 nM and 1000 nM (sheet 'Lestaurtinib' of Supplementary Table 1),run:Lestaurtinib_02487_R1,Plate:MR012; n = 1
# [6] = tested on: EPHB1; settings: read-out: apparent Kd; compound concentrations:100 nM and 1000 nM (sheet 'Lestaurtinib' of Supplementary Table 1),run:Lestaurtinib_02487_R1,Plate:MR012; n = 1
# [7] = tested on: EPHB3; settings: read-out: apparent Kd; compound concentrations:100 nM and 1000 nM (sheet 'Lestaurtinib' of Supplementary Table 1),run:Lestaurtinib_02487_R1,Plate:MR012; n = 1
# [8] = tested on: EPHB4; settings: read-out: apparent Kd; compound concentrations:100 nM and 1000 nM (sheet 'Lestaurtinib' of Supplementary Table 1),run:Lestaurtinib_02487_R1,Plate:MR012; n = 1
# [9] = tested on: FGFR1; settings: read-out: apparent Kd; compound concentrations:100 nM and 1000 nM (sheet 'Lestaurtinib' of Supplementary Table 1),run:Lestaurtinib_02487_R1,Plate:MR012; n = 1
# [10] = tested on: GRK6; settings: read-out: apparent Kd; compound concentrations:100 nM and 1000 nM (sheet 'Lestaurtinib' of Supplementary Table 1),run:Lestaurtinib_02339_R2,Plate:MR001; n = 1
# [11] = tested on: GSK3A; settings: read-out: apparent Kd; compound concentrations:100 nM and 1000 nM (sheet 'Lestaurtinib' of Supplementary Table 1),run:Lestaurtinib_02487_R1,Plate:MR012; n = 1
# [12] = tested on: GSK3B; settings: read-out: apparent Kd; compound concentrations:100 nM and 1000 nM (sheet 'Lestaurtinib' of Supplementary Table 1),run:Lestaurtinib_02487_R1,Plate:MR012; n = 1
# [13] = tested on: HSP90B1; settings: read-out: apparent Kd; compound concentrations:100 nM and 1000 nM (sheet 'Lestaurtinib' of Supplementary Table 1),run:Lestaurtinib_02606_R3,Plate:MR019; n = 1
# [14] = tested on: LCK; settings: read-out: apparent Kd; compound concentrations:100 nM and 1000 nM (sheet 'Lestaurtinib' of Supplementary Table 1),run:Lestaurtinib_02487_R1,Plate:MR012; n = 1
# [15] = tested on: LYN; settings: read-out: apparent Kd; compound concentrations:100 nM and 1000 nM (sheet 'Lestaurtinib' of Supplementary Table 1),run:Lestaurtinib_02487_R1,Plate:MR012; n = 1
# [16] = tested on: MAP4K3; settings: read-out: apparent Kd; compound concentrations:100 nM and 1000 nM (sheet 'Lestaurtinib' of Supplementary Table 1),run:Lestaurtinib_03172_R3,Plate:MR031; n = 1
# [17] = tested on: MERTK; settings: read-out: apparent Kd; compound concentrations:100 nM and 1000 nM (sheet 'Lestaurtinib' of Supplementary Table 1),run:Lestaurtinib_02766_R2,Plate:MR027; n = 1
# [18] = tested on: MET; settings: read-out: apparent Kd; compound concentrations:100 nM and 1000 nM (sheet 'Lestaurtinib' of Supplementary Table 1),run:Lestaurtinib_02724_R1,Plate:MR021; n = 1
# [19] = tested on: PRKAR2A; settings: read-out: apparent Kd; compound concentrations:100 nM and 1000 nM (sheet 'Lestaurtinib' of Supplementary Table 1),run:Lestaurtinib_02364_R2,Plate:MR002; n = 1
# [20] = tested on: RPS6KB1; settings: read-out: apparent Kd; compound concentrations:100 nM and 1000 nM (sheet 'Lestaurtinib' of Supplementary Table 1),run:Lestaurtinib_02766_R3,Plate:MR027; n = 1
substance,measurement,setting,value
Lestaurtinib,potency estimated from few doses,[1],737 nM
same,potency estimated from few doses,[2],415 nM
same,potency estimated from few doses,[3],297 nM
same,potency estimated from few doses,[4],428 nM
same,potency estimated from few doses,[5],268 nM
same,potency estimated from few doses,[6],403 nM
same,potency estimated from few doses,[7],780 nM
same,potency estimated from few doses,[8],207 nM
same,potency estimated from few doses,[9],1150 nM
same,potency estimated from few doses,[10],2090 nM
same,potency estimated from few doses,[11],175 nM
same,potency estimated from few doses,[12],295 nM
same,potency estimated from few doses,[13],979 nM
same,potency estimated from few doses,[14],550 nM
same,potency estimated from few doses,[15],808 nM
same,potency estimated from few doses,[16],2110 nM
same,potency estimated from few doses,[17],1410 nM
same,potency estimated from few doses,[18],2150 nM
same,potency estimated from few doses,[19],979 nM
same,potency estimated from few doses,[20],1570 nM

# Source: paper PMC11062922 (Nature Chemical Biology, 2023)
